Compounds without any hit were thinned out: in the full panel of roughly 83,000, 20% have a hit.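 Step 1: grow cells in 96-well plates. Step 2: add test compound at a single concentration. Step 3: incubate 48 h. Step 4: record percent growth.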 Unmarked numbers belong to inactive results. Active and inactive are the calls of the source. How the source made its calls: active means growth percent below 10; inactive means the rest.

For the assay, the system named is HL-60(TB) leukemia. The assay can be described thus: NCI-60 one-dose screen, 48 h (100 = growth as untreated, 0 = no growth, -100 = all killed). The settings on record: 10 µM unless noted.
Consider `CCOC(=O)c1ccc(Nc2sc(C(=O)c3ccc(Br)cc3)c(N)c2C#N)cc1`, for which the growth is -2.85% (active). Turning to `CC(C)n1cnc2c(Nc3cccc(Cl)c3)nc(N[C@H]3CCCC[C@@H]3N)nc21`, the growth is 25.1%. With `COc1cccc(CNc2ncnc3c2ncn3C2OC(CO)C(O)C2O)c1O` (stereo unspecified) the figure was -47% (active). Regarding `O=C1C[C@@H]2/C(=C(O)\C=C\c3ccccc3)C(=O)C=C[C@@H]2O1`, the growth is 13.3%.

For `C=C(C)[C@@H]1CC[C@]2(C(=O)OC)CC[C@]3(C)[C@H](CC[C@@H]4[C@@]5(C)C/C(=C/NC(N)=S)C(=O)C(C)(C)[C@@H]5CC[C@]43C)[C@@H]12`, the growth is 95%. With `Oc1ccc(/C=N/N=C2c3ccccc3-c3ccccc32)c(O)c1`, the growth is 71.7%.
